Shown is part of a subset that was picked to be rich in hits.
LmPK inh: inhibitors of Leishmania mexicana pyruvate kinase. purified LmPK, Kinase-Glo ATP luminescence, 1 h. Potency, µM (series often up to 57.5 µM), most hits filed as inhibitors. 290,000 compounds, 0.37% hits. AID 1721
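Screened at intermediate enzyme activity to detect both inhibitors and activators: LmPK at 0.1 nM, with a 0.5 nM enzyme column as activation reference. PEP 0.5 mM, ADP 0.1 mM; ATP detected by luminescence after 1 h.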
Shiga toxin inh: Shiga toxin inhibition; Vero cells, Shiga toxin protein synthesis inhibition reporter; AID 2315; 290,000 compounds, 9.2% hits; inhibition, % at 38.7 µM; in the data active = inhibition mostly above about 28%, no sharp cut-off; inactive = mostly below about 43%
Sm TGR block: inhibitors of Schistosoma mansoni thioredoxin glutathione reductase; Q962Y6; purified TGR, DTNB reduction, TNB absorbance 405 nm; Potency, µM (top dose mostly 114 µM), actives largely listed as inhibitors; 360,000 compounds, 3% hits; AID 485364; note: nearly all actives have a fitted effect of over 60% in size
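TGR 20 nM + NADPH 100 uM (dispensed conc.), cpd preinc 15 min RT; start with NADPH (500 uM addition) then DTNB (15 mM addition). Kinetic TNB absorbance, 405 nm filter. Four-parameter Hill fit across titration.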
FBPA Giardia inh: inhibitors of Giardia lamblia fructose-1,6-bisphosphate aldolase; purified Giardia FBPA; Potency, µM (doses to about 59.6 µM), hits mostly inhibitors; 290,000 compounds, 0.71% hits; AID 2451; note: nearly all actives have a fitted effect of over 55% in size
Target sequence (A8B2U2 whole entry, looked up): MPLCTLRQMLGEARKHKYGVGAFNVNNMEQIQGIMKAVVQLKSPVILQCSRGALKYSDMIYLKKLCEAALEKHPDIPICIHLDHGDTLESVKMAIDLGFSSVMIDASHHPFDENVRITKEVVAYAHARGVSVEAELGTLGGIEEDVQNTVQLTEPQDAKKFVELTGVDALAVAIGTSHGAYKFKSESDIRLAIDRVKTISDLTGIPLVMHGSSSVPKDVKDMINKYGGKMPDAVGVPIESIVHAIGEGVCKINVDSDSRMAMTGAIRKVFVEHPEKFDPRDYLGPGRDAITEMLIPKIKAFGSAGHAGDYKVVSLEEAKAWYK
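Giardia FBPA (40 nM reagent) was preincubated 10 min at RT with compound (up to 57.5 uM final), then substrate plus GAPDH/TPI/NAD/arsenate coupling system with diaphorase/resazurin was added; resorufin fluorescence (525/598 nm) was read after 20 min.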
Tb PYK inh: inhibitors of Trypanosoma brucei pyruvate kinase; Q57TT1; TbPYK enzyme, Kinase-Glo Plus ATP luminescence, 45 min; Potency, µM (doses to about 76.8 µM), actives largely listed as inhibitors; 410,000 compounds, 0.12% hits; AID 624173; note: nearly all actives have a fitted effect of over 50% in size
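Quantitative HTS: titrated library compounds versus trypanosomal pyruvate kinase in TEA buffer (pH 7.2) containing KCl, MgCl2, BSA and Tween-20. Reactions were initiated with ADP, 130 uM final. Kinase-Glo Plus luminescence was read after 45 min at RT.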
Cycloheximide cs: affects cycloheximide protein synthesis inhibition readout, counter-screen; cell reporter, cycloheximide protein synthesis inhibition counterscreen; AID 2314; 300,000 compounds, 12% hits; max response, %; in the data active = max response mostly above about 13%, no sharp cut-off; inactive = mostly below about 14%; note: read at 38.3 µM for the half of the compounds with a filed dose
Numbers stand for hits; - = inactive; ? = inconclusive; . = not tested or not shown; + = active, no number; [ ] = another dose, or the depositor's remark. Unless noted, calls come from the whole dose curve; as a rule, active = well fitted curve in the direction sought with a large enough effect; inconclusive = small, poorly fitted or top-dose-only effect, or another doubt; inactive = no such curve, though single readings can be large; an effect the other way counts as inactive or inconclusive.

SMILES	LmPK inh	Shiga toxin inh	Sm TGR block	FBPA Giardia inh	Tb PYK inh	Cycloheximide cs
CCc1ccc(OCc2ccccc2C(=O)Nc2ccc3nc(C)cc(N)c3c2)cc1	.	35	.	-	.	-
Cc1ccc(NC(=O)c2ccccc2-c2ccccc2C(=O)O)cc1	-	-	-	-	-	-
CSCCC(NS(=O)(=O)c1ccc2c(c1)oc(=O)n2C)C(=O)NCc1ccc(F)cc1 (stereo not given)	.	.	-	.	-	.
COc1ccc(NC(=O)NCCCCc2ccccc2)cc1OC	-	-	-	-	-	-
O=C(CSc1nc2ncccc2[nH]1)c1cccc([N+](=O)[O-])c1	-	-	-	-	-	19.1
Cc1ccc(-c2nc(NC(=O)CSc3ncn[nH]3)ns2)cc1	-	59	-	-	-	16
COc1cc(NC(=O)c2cc3nc(-c4ccc(C)cc4)cc(C(F)(F)F)n3n2)cc(OC)c1OC	.	.	-	.	-	.
CC(=O)/C=N/Nc1ccccc1	-	-	-	-	-	-
Cc1cc(C(=O)COC(=O)c2ccc(O)cc2O)c(C)n1-c1ccccc1	.	.	-	.	-	.
CC(=O)Nc1ccc(CCc2nc3ccccc3[nH]2)cc1	-	-	-	-	-	-
CN1CCN(c2ncc3nc(-c4cccc(C#N)c4)c(=O)n(CCC#N)c3n2)CC1	.	.	.	-	.	.
Oc1ccccc1/C=N/N1CCN(c2ccccn2)CC1	-	90	-	-	-	37
CCN1C(=O)/C(=C\N(C(C)=O)c2ccccc2)OC1=S	-	31	-	-	-	32
CCCCN(C)S(=O)(=O)c1ccc(C(=O)Nc2nnc(CSC)o2)cc1	-	-	-	?	-	-
CCc1c(C)nc2cc(-c3ccc(Cl)cc3)[nH]n2c1=O	-	34.8	-	-	-	35.2
CCN(c1ncnc2c1cnn2-c1cccc(Cl)c1)C1CCCCC1	.	.	-	.	-	.
COc1cccc(Cn2c(=O)c(CCc3ccccc3)nc3cnc(OC)nc32)c1	.	.	.	-	-	.
Cc1occc1C(=O)N=Nc1c(O)[nH]c2ccc(Br)cc12	-	75	-	-	.	33
Cc1ccc(Nc2nnc(SCC(=O)NCCN3C(=O)CSC3=O)s2)cc1C	?	+	-	-	-	15
CCc1ccc(NC(=O)c2cc(C)no2)cc1	-	70	-	-	-	47
O=C(c1ccc(S(=O)(=O)Cc2cc(F)ccc2F)c([N+](=O)[O-])c1)N1CCCC1	-	-	?	-	-	-
O=C1c2ccccc2C(=O)N1SC1CCCCC1	-	-	45µM	-	?	-
COc1ccccc1C(=O)Nc1ccc(C(=O)/C=C/c2cccs2)cc1	-	-	-	-	-	18
CCn1ccc(C(=O)Nc2ccccc2SC)n1	-	87.9	-	-	-	32.8
COC(=O)C/C=C\[C@@H](C)[C@H]1C=C[C@H](O)[C@@H](CO)O1	.	.	.	-[12.9 µM]	.	.
SMILES	LmPK inh	Shiga toxin inh	Sm TGR block	FBPA Giardia inh	Tb PYK inh	Cycloheximide cs
Cn1cc(CNC(=O)Nc2ccc3c(c2)OCO3)cn1	-	-	-	-	-	15
COc1ccc(-c2ccc(-c3noc(C(C)C)n3)c(OC)n2)cc1	-	-	-	-	-	40
COc1ccccc1C(=O)OCc1c(-c2ccccc2)ncc2ccccc12	.	.	.	.	-	.
O=C1c2ccccc2C(Nc2ccc(-c3nc4ccccc4[nH]3)cc2)N1Cc1ccco1 (stereo not given)	-	89	-	-	-	17
Cc1cccc(CNc2cc(-c3ccccc3C)ncn2)c1	.	.	.	-	.	.
COc1c(C)cc(C(=O)C2CCCN(C(=O)c3csc(C)n3)C2)cc1C (stereo not given)	-	-	-	-	-	-
N#Cc1cccc(-c2nc(NCc3ccccc3)c3ccccc3n2)c1	.	.	.	-	.	.
Cc1ccc2c(c1)-c1onc(C(=O)N(C)c3ccc(F)cc3)c1CO2	.	.	-	.	-	.
Cc1cccc(NC(=S)NNC(=O)c2csc(C(C)C)c2)c1	-	42	-	-	-	42
CCCCS(=O)(=O)N[C@@H](Cc1ccc(OCCCCC2CCNCC2)cc1)C(=O)O	.	.	.	.	-	.
CCCc1nc2ccccc2c(=O)n1/N=C/c1ccccc1O	-	-	-	-	-	47
Nn1c(SCc2ccc(F)cc2)nnc1-c1ccncc1	-	-	-	-	-	-
COc1ccc(C2C(C(=O)c3ccco3)=C(O)C(=O)N2Cc2cccnc2)cc1OC (stereo not given)	-	-	-	-	-	-
C=CCNC1=C(Cl)C(=O)c2ccccc2C1=O	-	+	44.7µM	?	-	-
O=C(CSCc1ccc(Cl)cc1)N/N=C/c1ccccc1	-	-	-	17.7µM	-	-
CC(C)Oc1cccc(C(=O)NC2=NCCS2)c1	-	107.5	-	-	-	55.3
CCOC(=O)c1c(C)c(-c2ccccc2)n(CC(=O)Nc2ccc(OCC)cc2)c1C	.	.	-	.	-	.
O=C(OCC(=O)N1CCN(C(=O)c2ccco2)CC1)c1cc(-c2ccc(Cl)c(Cl)c2Cl)nc2ccccc12	-	-	-	-	-	-
CC/C(=N\NC(=O)C1CCCC1)c1cccc(Br)c1	-	-	-	.	-	-
C/C(=N/NS(=O)(=O)c1ccc(Br)cc1)c1c[nH]c2ccccc12	-	-	39.8µM	.	-	-
C=CCn1c(CCCOc2ccc(Cl)cc2Cl)n[nH]c1=S	-	54	-	-	-	19
C/C(=N\NC(=O)CCCOc1ccc(Cl)cc1C)c1ccc(C)o1	-	-	-	-	-	-
Cc1ccc(-c2ccc(S(=O)(=O)NCc3ccco3)cc2)cc1	-	-	-	-	-	-
O=C(Cc1ccccc1)Nc1ccc(NC(=O)c2ccco2)cc1Cl	-	-	-	-	-	-
Cn1c(=O)c(=O)n(C)c2cc(N3CCCC3)c(NS(=O)(=O)c3ccc(F)cc3)cc21	-	-	?	-	-	-
SMILES	LmPK inh	Shiga toxin inh	Sm TGR block	FBPA Giardia inh	Tb PYK inh	Cycloheximide cs
Cc1cc(NC(=O)c2cccs2)ncc1NC(=O)C(C)(C)C	-	.	-	-	-	32
Cc1ccc(-c2cc(-c3cccs3)[nH]n2)c(O)c1	-	72.1	-	-	-	40.9
CCCC(=O)Nc1ccc2oc(-c3ccc(OC)c(Br)c3)nc2c1	-	-	-	-	-	22
O=C(COC(=O)/C=C/c1ccco1)NCc1ccc(Cl)cc1	.	.	17.8µM	.	-	.
CCS(=O)(=O)Nc1cccc(C2=NN(C(=O)c3ccco3)C(c3ccco3)C2)c1 (stereo not given)	-	-	50µM	-	-	-
Cc1ccc(CCNC(=O)c2cn(C)c3ccc(S(=O)(=O)N4CCC(C)CC4)cc3c2=O)cc1	.	.	-	.	-	.
Brc1ccc(CSc2nnc3ccccn23)cc1	-	49.7	-	-	-	25.6
COc1cccc(-c2nc(CS(=O)CC(=O)NCc3ccccc3Cl)c(C)o2)c1 (stereo not given)	-	-	32µM	-	-	-

Source: PubChem BioAssay (National Center for Advancing Translational Sciences (NCATS))
